Compound activity from PubChem BioAssay.
Lassa entry: Lassa virus entry inhibition. Lassa virus pseudotyped entry inhibition, cell-based qHTS. Potency, µM (highest dose often 49.2 µM), actives largely listed as inhibitors. 4.1% of 18,000 active. AID 720533
MARV entry inh: inhibitors of Marburg virus binding or entry into cells; Marburg virus pseudotype entry/binding inhibition, cell-based; Potency, µM (series often up to 49.2 µM), actives largely listed as inhibitors; 6.5% of 18,000 active; AID 720532
Numbers stand for hits; - = inactive; ? = inconclusive; . = not tested or not shown; ! = a repeat was not active; [ ] = dose if it differs, or a comment. Compounds with a hit are over-represented: about 8% of the library has one in this group of screens. The call rests on the fitted dose curve; tested in HEK293 cells.

SMILES	Lassa entry	MARV entry inh
COc1ccc(COC(=O)NN=C2C[C@@H](O)[C@@H](O)[C@@H]3[C@H]4C(=O)N(C[C@@H]5CCCO5)C(=O)[C@@H]4CC[C@H]23)cc1	0.596µM	?
Clc1ccccc1-c1nccc(-n2ccnc2)n1	-	-
CO/N=C(\C(=O)N[C@@H]1C(=O)N2C(C(=O)O)=C(CSc3nc(C)c(CC(=O)O)s3)CS[C@H]12)c1csc(N)n1	-	-
O=C(NC1CCN(Cc2ccccc2)C1)c1cnn(-c2ncc3c(n2)-c2ccccc2CC3)c1C1CC1 (configuration not stated)	-	5.01µM
CNC(=O)c1cncc(C=Cc2c(C)cccc2C)c1	-	?
CC(C)(C)CC(C)(C)c1ccc(O)cc1	?	44.7µM!
CN(C)c1cccc(CN2CCN(c3ccccc3)CC2)c1	-	-
CN(CCOc1ccc(NS(C)(=O)=O)cc1)CCc1ccc(NS(C)(=O)=O)cc1	-	-
COc1ccc2cc1Oc1ccc(cc1)C[C@H]1c3cc(c(OC)cc3CCN1C)Oc1c(OC)c(OC)cc3c1[C@H](C2)N(C)CC3	13µM	3.5µM
CCCCC(C=O)NC(=O)C(CC(C)C)NC(=O)OCc1ccccc1 (configuration not stated)	-	?
CC[C@H](c1ccc(O)cc1)[C@@H](CC)c1ccc(O)cc1	?	-
COc1cc(CN2CCC3(CCC(CNC(=O)c4ccccc4)O3)CC2)cc(OC)c1 (configuration not stated)	-	12.6µM
FC(F)(F)c1ccccc1-c1ccc2ncnc(NC3CCNCC3)c2c1	-	11µM
CCCCCCN1C[C@@H](n2cc(C3CC3)nn2)[C@H](O)C[C@H]1c1ccc(OC)cc1	.	-
O=C(O)[C@@H](O)[C@H](O)[C@H](O)[C@@H](O)C(=O)O	-	-
CC(C)(C)c1cc(/C=C(\C#N)C(N)=S)cc(C(C)(C)C)c1O	28.2µM	4.47µM
CC(C)=CCCC(C)=CCN1C(=O)[C@]2(O[C@H](COc3ccccc3)CC3=CCCC32)c2c(Br)cccc21 (some centres not stated)	-[8.59 µM]	-[8.59 µM]
CC(C)=CCCC(C)=CCN1C(=O)[C@@]2(C[C@@H](C)C[C@@H](C)O2)c2ccccc21	-[8.59 µM]	-[8.59 µM]
Cc1nc2ccc(C(=O)NCC3CCC4(CCN(Cc5cccnc5)CC4)O3)cc2nc1C (configuration not stated)	-	?
CCCCCCC#C[C@@H]1C=C[C@H](OC(=O)OCC)[C@@H](COC(=O)OCC)O1	-[8.59 µM]	-[8.59 µM]
C=CCN1C(=O)[C@]2(O[C@H](C)CC3=CCCC32)c2c(Br)cccc21 (some centres not stated)	-[8.59 µM]	-[8.59 µM]
O=C(OC[C@H]1O[C@](O)(COC(=O)c2cccnc2)[C@@H](OC(=O)c2cccnc2)[C@@H]1OC(=O)c1cccnc1)c1cccnc1	-	-
CC(C)C[C@H](NC(=O)[C@H](CCc1ccccc1)NC(=O)CN1CCOCC1)C(=O)N[C@@H](Cc1ccccc1)C(=O)N[C@@H](CC(C)C)C(=O)[C@@]1(C)CO1	11µM	?
CSCC[C@H](C=O)NC(=O)[C@H](CC(C)C)NC(=O)[C@H](CC(C)C)NC(C)=O	-	?
CN1C2CCC1CC(OC(c1ccccc1)c1ccc(Cl)cc1)C2 (configuration not stated)	11.2µM	3.98µM
SMILES	Lassa entry	MARV entry inh
C[C@H](O)CON1C(=O)c2ccccc2C1=O	-	-
COc1ccc(O)c(C(C)(C)C)c1	-	?
O=c1c(O)c(-c2ccc(O)c(O)c2)oc2c(O)c(O)cc(O)c12	-	?
CN1[C@@H](C[C@@H](O)c2ccccc2)CCC[C@@H]1C[C@H](O)c1ccccc1	-	?
CC(C)N(CCC(=O)c1ccc2ccccc2c1)Cc1ccccc1	32µM	?
CCCS(=O)(=O)NCc1c(C)ncc2c1CCN(C(=O)c1cccc(Cl)c1F)C2	-	-
C[C@@H]1[C@@H](c2ccccc2)Oc2c(Cl)cccc2S(=O)(=O)N1Cc1cccc(F)c1	-	-
COc1cc(C=O)ccc1O	-	-
CC(=O)Nc1ccc(-c2c(C)cc3oc(=O)cc(-c4ccccc4)c3c2C)cc1	7.94µM	-
COC(=O)[C@@H]1[C@@H](c2ccccc2)NC(=O)N(CCc2cc(OC)c(OC)c(OC)c2)[C@@H]1C	-[8.59 µM]	-[8.59 µM]
CCOC(=O)NN=C1C[C@@H](O)[C@@H](O)[C@@H]2[C@H]3C(=O)N(Cc4ccc5c(c4)OCO5)C(=O)[C@@H]3CC[C@H]12	-[8.59 µM]	-[8.59 µM]
